From PubChem BioAssay (NCATS)
Inconclusive results are not listed. Entries that show only a call come without a potency. Values without a mark were called inactive. The source made the active and inactive calls. Calls come from the whole dose curve; as a rule, active = well fitted curve in the direction sought with a large enough effect; inconclusive = small, poorly fitted or top-dose-only effect, or another doubt; inactive = no such curve, though single readings can be large; an effect the other way counts as inactive or inconclusive. Non-standard residues stand in square brackets, D forms with d. Residues, ends and D or L forms follow the SMILES beside them. *: point of attachment. Sta = CC(C)C[C@H](N)[C@@H](O)CC(=O)O; Isovaleryl = CC(C)CC(=O)*

Tests used:
[1] = Quantitative High-Throughput drug screen in 47 multiple myeloma cell lines against the NCATS MIPE library collection: KMS27_JCRB cell viability assay (AID 1918970); note: nearly all actives have a fitted effect of over 30% in size; note: potency is the fitted concentration of half-maximal effect
In short: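 Luminescent ATP read-out (CellTiter-Glo, 5 min at room temperature) after 48 h compound exposure of 500 KMS27_JCRB cells per well; DMSO wells define full viability and media-only wells zero.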

[2] = Quantitative High-Throughput drug screen in 47 multiple myeloma cell lines against the NCATS MIPE library collection: KMS12BM_JCRB cell viability assay (AID 1918971); note: potency is the fitted concentration of half-maximal effect; nearly all actives have a fitted effect of over 35% in size
In short: (§1)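 Myeloma cell lines, 500 cells per well, exposed to MIPE 4.0 library compounds for 48 h at 37C, 5% CO2. Viability from ATP by CellTiter-Glo luminescence; normalised to DMSO (100%) and media-only (0%) wells.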

[3] = Quantitative High-Throughput drug screen in 47 multiple myeloma cell lines against the NCATS MIPE library collection: KMS12PE_JCRB cell viability assay (AID 1918972); note: nearly all actives have a fitted effect of over 30% in size; note: potency is the fitted concentration of half-maximal effect; for viability: series mostly up to about 46 µM
In short: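 Steps: seed 500 cells per well; pin-transfer MIPE 4.0 library; incubate 48 h at 37C, 5% CO2, humidified; add CellTiter-Glo, 5 min room temperature; read luminescence.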

[4] = Quantitative High-Throughput drug screen in 47 multiple myeloma cell lines against the NCATS MIPE library collection: KMS26_JCRB cell viability assay (AID 1918975); note: nearly all actives have a fitted effect of over 45% in size; note: potency is the fitted concentration of half-maximal effect
In short: as §1

[5] = Quantitative High-Throughput drug screen in 47 multiple myeloma cell lines against the NCATS MIPE library collection: MMM1_PLB cell viability assay (AID 1918976); note: potency is the fitted concentration of half-maximal effect; nearly all actives have a fitted effect of over 35% in size
In short: (§2)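 Inhibition of viability over 48 h was scored by ATP content (CellTiter-Glo) in 500-cell wells. Zero and full viability were defined by media-only and DMSO-only wells.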

[6] = Quantitative High-Throughput drug screen in 47 multiple myeloma cell lines against the NCATS MIPE library collection: NCIH929_DSMZ cell viability assay (AID 1918978); note: nearly all actives have a fitted effect of over 35% in size; note: potency is the fitted concentration of half-maximal effect
In short: as §2

[7] = Quantitative High-Throughput drug screen in 47 multiple myeloma cell lines against the NCATS MIPE library collection: OCIMY1_PLB cell viability assay (AID 1918979); note: nearly all actives have a fitted effect of over 35% in size; note: potency is the fitted concentration of half-maximal effect; for viability: series mostly up to about 46 µM
In short: as §2

[8] = Quantitative High-Throughput drug screen in 47 multiple myeloma cell lines against the NCATS MIPE library collection: KMS28PE_JCRB cell viability assay (AID 1918983); note: nearly all actives have a fitted effect of over 35% in size; note: potency is the fitted concentration of half-maximal effect
In short: as §2

[9] = Quantitative High-Throughput drug screen in 47 multiple myeloma cell lines against the NCATS MIPE library collection: L363_DSMZ cell viability assay (AID 1918984); note: nearly all actives have a fitted effect of over 40% in size; note: potency is the fitted concentration of half-maximal effect
In short: as §2

[10] = Quantitative High-Throughput drug screen in 47 multiple myeloma cell lines against the NCATS MIPE library collection: OCIMY7_PLB cell viability assay (AID 1918987); note: nearly all actives have a fitted effect of over 65% in size; note: potency is the fitted concentration of half-maximal effect
In short: as §2

[11] = Quantitative High-Throughput drug screen in 47 multiple myeloma cell lines against the NCATS MIPE library collection: OCIMY5_PLB cell viability assay (AID 1918988); note: nearly all actives have a fitted effect of over 65% in size; note: potency is the fitted concentration of half-maximal effect
In short: as §2

[12] = Quantitative High-Throughput drug screen in 47 multiple myeloma cell lines against the NCATS MIPE library collection: MM1R_ATCC cell viability assay (AID 1918981); note: nearly all actives have a fitted effect of over 35% in size; note: potency is the fitted concentration of half-maximal effect
In short: as §2

[13] = Quantitative High-Throughput drug screen in 47 multiple myeloma cell lines against the NCATS MIPE library collection: LP1_DSMZ cell viability assay (AID 1918982); note: nearly all actives have a fitted effect of over 35% in size
In short: as §2

[14] = Quantitative High-Throughput drug screen in 47 multiple myeloma cell lines against the NCATS MIPE library collection: KMS34_JCRB cell viability assay (AID 1918985); note: nearly all actives have a fitted effect of over 40% in size; note: potency is the fitted concentration of half-maximal effect
In short: as §2

[15] = Quantitative High-Throughput drug screen in 47 multiple myeloma cell lines against the NCATS MIPE library collection: OPM1_PLB cell viability assay (AID 1918989); note: nearly all actives have a fitted effect of over 40% in size; note: potency is the fitted concentration of half-maximal effect
In short: as §2

[16] = Quantitative High-Throughput drug screen in 47 multiple myeloma cell lines against the NCATS MIPE library collection: SKMM1_PLB cell viability assay (AID 1919863); conditions: SKMM1 myeloma viability, CellTiter-Glo ATP, 48 h; viability: hits give low values; note: nearly all actives have a fitted effect of over 35% in size; note: potency is the fitted concentration of half-maximal effect; for viability: series mostly up to about 46 µM
In short: as §2

[17] = Quantitative High-Throughput drug screen in 47 multiple myeloma cell lines against the NCATS MIPE library collection: MOLP8_DSMZ cell viability assay (AID 1918977); note: nearly all actives have a fitted effect of over 45% in size; note: potency is the fitted concentration of half-maximal effect
In short: as §2

[18] = Quantitative High-Throughput drug screen in 47 multiple myeloma cell lines against the NCATS MIPE library collection: KMS20_JCRB cell viability assay (AID 1918973); note: nearly all actives have a fitted effect of over 45% in size
In short: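 Relative luminescence from CellTiter-Glo served as the viability signal, referenced to DMSO-treated (100%) and cell-free medium (0%) controls. Treatment lasted 48 hours at 37C with 500 cells per well.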

[19] = Quantitative High-Throughput drug screen in 47 multiple myeloma cell lines against the NCATS MIPE library collection: MM1S_ATCC cell viability assay (AID 1918980); note: nearly all actives have a fitted effect of over 45% in size; note: potency is the fitted concentration of half-maximal effect
In short: as §2

Row | Structure (SMILES) | Potency [1] | Potency [2] | Potency [3] | Potency [4] | Potency [5] | Potency [6] | Potency [7] | Potency [8] | Potency [9] | Potency [10] | Potency [11] | Potency [12] | Potency [13] | Potency [14] | Potency [15] | Potency [16] | Potency [17] | viability [16] [%] | Potency [18] | Potency [19]
1 | COC1=C(OC)C(=O)C(CCCCCCCCCCO)=C(C)C1=O | 18.7 µM (active) | 16.6 µM (active) | 18.7 µM (active) | 23.5 µM (active) | 20.9 µM (active) | 23.5 µM (active) | inactive | 14.8 µM (active) | 14.8 µM (active) | 16.6 µM (active) | 20.9 µM (active) | – | – | – | – | – | – | – | – | –
2 | Oc1ccc(OCc2ccccc2)cc1 | inactive | – | inactive | – | 5.9 µM (active) | inactive | inactive | inactive | inactive | – | – | inactive | inactive | 18.7 µM (active) | inactive | 7.43 µM (active) | – | – | – | –
3 | CCC(C)(Oc1ccc(C2(c3ccc(OC(C)(CC)C(=O)O)cc3)CCCCC2)cc1)C(=O)O (stereo unspecified) | inactive | – | inactive | – | – | inactive | inactive | – | inactive | – | inactive | inactive | inactive | – | inactive | – | inactive | 130 | – | –
4 | Cc1nc(-c2ccc(OCC(C)C)c(C#N)c2)sc1C(=O)O | inactive | – | inactive | – | 6.62 µM (active) | inactive | inactive | inactive | – | – | – | – | – | inactive | inactive | – | 2.96 µM (active) | 114 | inactive | inactive
5 | Cc1cc(O)c2c(c1)C(=O)c1cc(O)cc(O)c1C2=O | inactive | – | inactive | 11.8 µM (active) | 18.7 µM (active) | – | inactive | 10.5 µM (active) | inactive | inactive | – | – | – | inactive | – | 20.9 µM (active) | – | – | – | –
6 | CC(C)CC(=O)N[C@H](C(=O)N[C@H](C(=O)N[C@@H](CC(C)C)[C@@H](O)CC(=O)N[C@@H](C)C(=O)N[C@@H](CC(C)C)[C@@H](O)CC(=O)O)C(C)C)C(C)C (Isovaleryl-VV[Sta]A[Sta]-OH) | inactive | – | inactive | inactive | – | – | inactive | inactive | inactive | inactive | – | inactive | inactive | – | inactive | – | inactive | – | – | –
7 | Oc1ccc2ccccc2c1SSc1c(O)ccc2ccccc12 | 18.7 µM (active) | – | 20.9 µM (active) | 9.35 µM (active) | 20.9 µM (active) | 8.33 µM (active) | 20.9 µM (active) | – | 13.2 µM (active) | 4.69 µM (active) | 14.8 µM (active) | 14.8 µM (active) | – | 5.9 µM (active) | 8.33 µM (active) | 18.7 µM (active) | – | – | – | 14.8 µM (active)
